This passage reports Percent Effect results from ChEMBL document CHEMBL3988442, “University of Dundee, Small-Polar-MMV Screening Library” (2021).

Common to all, as to set-up: scale not given: direction of the effect not stated beside the values
Test [1] addresses Protein translocase subunit SecA (Escherichia coli (strain K12)) (UniProt P10408). As to the kind of experiment: Assay to Identify E. coli SecA ATPase Inhibitors. Format: functional. To be noted: 30 µM.
Test [2] addresses T1, Ubiquitin-activating enzyme e1, putative (Leishmania donovani (strain BPK282A1)) (UniProt E9BSI1).
T1 sequence (whole entry): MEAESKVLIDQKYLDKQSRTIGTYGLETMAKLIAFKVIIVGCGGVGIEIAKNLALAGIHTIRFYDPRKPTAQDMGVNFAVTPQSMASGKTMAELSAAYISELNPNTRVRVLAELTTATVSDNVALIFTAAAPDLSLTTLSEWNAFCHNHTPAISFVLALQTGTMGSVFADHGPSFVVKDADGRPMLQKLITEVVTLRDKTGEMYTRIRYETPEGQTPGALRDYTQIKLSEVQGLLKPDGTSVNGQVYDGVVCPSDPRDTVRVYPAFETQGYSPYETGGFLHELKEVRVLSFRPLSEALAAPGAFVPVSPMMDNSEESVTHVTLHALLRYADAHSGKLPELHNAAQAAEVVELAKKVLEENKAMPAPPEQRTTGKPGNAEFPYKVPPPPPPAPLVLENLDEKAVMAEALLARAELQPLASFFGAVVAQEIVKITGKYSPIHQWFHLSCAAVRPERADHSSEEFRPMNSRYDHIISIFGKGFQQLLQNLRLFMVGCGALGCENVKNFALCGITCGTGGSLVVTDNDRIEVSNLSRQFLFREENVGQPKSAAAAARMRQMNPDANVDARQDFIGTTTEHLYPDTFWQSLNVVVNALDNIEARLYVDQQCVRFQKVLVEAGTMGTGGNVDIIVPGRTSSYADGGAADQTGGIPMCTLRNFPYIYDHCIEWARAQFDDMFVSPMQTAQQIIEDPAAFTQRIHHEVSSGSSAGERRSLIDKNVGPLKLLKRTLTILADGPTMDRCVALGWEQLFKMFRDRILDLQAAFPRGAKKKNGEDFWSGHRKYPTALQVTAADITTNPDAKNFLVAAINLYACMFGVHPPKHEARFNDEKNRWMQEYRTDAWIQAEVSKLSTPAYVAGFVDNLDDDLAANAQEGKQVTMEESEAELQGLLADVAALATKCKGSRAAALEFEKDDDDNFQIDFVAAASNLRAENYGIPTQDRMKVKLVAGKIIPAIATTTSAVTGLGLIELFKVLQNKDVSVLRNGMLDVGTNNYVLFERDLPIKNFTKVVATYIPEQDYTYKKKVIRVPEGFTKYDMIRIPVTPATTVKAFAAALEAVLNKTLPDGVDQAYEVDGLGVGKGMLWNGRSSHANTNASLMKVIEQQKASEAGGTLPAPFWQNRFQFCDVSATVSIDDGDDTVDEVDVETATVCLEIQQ
As to the kind of experiment: Leishmania donovani Ubiquitin Activating Enzyme (LdE1). Type of test: functional. To be noted: 30 µM.

Test [3] concerns the target AMP-activated protein kinase, AMPK (Homo sapiens) (UniProt P54646+O43741+P54619+Q9UGJ0+Q9Y478+Q13131+Q9UGI9). As to the kind of experiment: AMP-dependent Kinase enzyme assay. An in vitro enzyme assay that detects ADP turnover that is directly proportional to AMPK activity. This uses naive AMPK that is activated during the assay with MK-8722. Format: functional. To be noted: 30 µM.

Test [4] deals with Sialic acid-binding Ig-like lectin 9 (Homo sapiens) (UniProt Q9Y336). As to the kind of experiment: Hs-Siglec9 ALPHAscreen SOP 20170721. To be noted: 10 µM.
A further test concerns Trypanosoma cruzi. The test is described as follows: Trypanosoma cruzi phosphomannomutase and mannose-1-phosphate guanylyltransferase assay. Type of test: functional. To be noted: 10 µM.
Test [5] has as its target T2, Arginase-2, mitochondrial (Homo sapiens) (UniProt P78540).
T2 sequence (whole entry): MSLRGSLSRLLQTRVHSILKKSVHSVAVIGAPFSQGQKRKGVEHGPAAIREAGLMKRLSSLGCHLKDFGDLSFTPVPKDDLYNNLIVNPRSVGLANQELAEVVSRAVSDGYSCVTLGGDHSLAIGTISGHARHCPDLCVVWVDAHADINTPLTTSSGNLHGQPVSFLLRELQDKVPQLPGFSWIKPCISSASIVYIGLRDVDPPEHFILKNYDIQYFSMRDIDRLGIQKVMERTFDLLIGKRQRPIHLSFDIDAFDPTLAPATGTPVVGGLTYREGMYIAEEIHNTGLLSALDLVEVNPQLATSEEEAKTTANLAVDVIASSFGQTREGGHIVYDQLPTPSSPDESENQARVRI
As to the kind of experiment: in vitro enzyme assay to detect the production of urea directly proportional to the activity of Arginase II. Further: in the data most compounds retested in dose-response had high values. Format: functional. To be noted: 33.3 µM.

For test [6], the target named is T3, Proteasome subunit beta (Trypanosoma cruzi) (UniProt O96673).
T3 sequence (whole entry): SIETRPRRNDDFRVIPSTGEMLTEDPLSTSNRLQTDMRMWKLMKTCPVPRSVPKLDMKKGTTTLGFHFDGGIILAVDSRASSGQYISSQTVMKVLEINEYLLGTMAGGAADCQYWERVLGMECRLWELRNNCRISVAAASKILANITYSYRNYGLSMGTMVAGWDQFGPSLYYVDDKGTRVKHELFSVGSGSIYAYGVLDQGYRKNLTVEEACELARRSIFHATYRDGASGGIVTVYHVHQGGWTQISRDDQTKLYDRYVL
As to the kind of experiment: Trypanosoma cruzi proteasome chymotrypsin-like activity (TcProtChymo) assay. Further: in the data most compounds retested in dose-response had high values. Type of test: functional. To be noted: 9.37 µM.

Another test is filed under the species Homo sapiens. The test is described as follows: To identify inhibition of the IFN signalling (Jak-Stat) pathway via expression of an eGFP reporter gene under the control of an IFN-stimulated response element (ISRE) containing MxA promoter. To be noted: 30 µM. Format: functional. (In general: A reporter such as luciferase makes a cellular process visible.)
Test [7] has as its target T4, Tyrosyl-tRNA synthetase, putative (Trypanosoma cruzi (strain CL Brener)) (UniProt Q4DSP6).
T4 sequence (whole entry): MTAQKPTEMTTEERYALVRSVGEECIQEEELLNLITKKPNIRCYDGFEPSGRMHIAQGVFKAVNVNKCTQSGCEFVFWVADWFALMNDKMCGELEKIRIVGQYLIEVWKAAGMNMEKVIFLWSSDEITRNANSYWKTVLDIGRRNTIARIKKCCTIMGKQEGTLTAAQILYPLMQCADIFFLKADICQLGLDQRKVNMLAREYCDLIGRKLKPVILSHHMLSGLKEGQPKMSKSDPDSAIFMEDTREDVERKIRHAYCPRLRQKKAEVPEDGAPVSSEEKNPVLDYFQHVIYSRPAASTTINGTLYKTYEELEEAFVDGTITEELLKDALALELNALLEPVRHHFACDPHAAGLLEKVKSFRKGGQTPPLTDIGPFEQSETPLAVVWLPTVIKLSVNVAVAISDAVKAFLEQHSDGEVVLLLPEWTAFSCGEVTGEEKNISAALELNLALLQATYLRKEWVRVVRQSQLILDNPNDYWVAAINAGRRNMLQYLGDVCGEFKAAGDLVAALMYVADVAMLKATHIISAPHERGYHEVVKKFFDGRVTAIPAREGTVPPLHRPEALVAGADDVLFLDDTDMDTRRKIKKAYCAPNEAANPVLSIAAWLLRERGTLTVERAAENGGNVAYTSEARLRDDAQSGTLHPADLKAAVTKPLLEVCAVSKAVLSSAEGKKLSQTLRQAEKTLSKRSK
The test is described as follows: Trypanosoma cruzi tyrosyl tRNA synthetase (TcYRS) _High Tyrosine SOP. Further: in the data most compounds retested in dose-response had high values. Format: functional. To be noted: 30 µM.

In test [8] the target is T4, Tyrosyl-tRNA synthetase, putative (Trypanosoma cruzi (strain CL Brener)). As to the kind of experiment: Trypanosoma cruzi tyrosyl tRNA synthetase (TcYRS) SOP. Format: functional. To be noted: 30 µM.
In test [9] the target is Chromo domain-containing protein 1 (Saccharomyces cerevisiae (strain ATCC 204508 / S288c) (Baker's yeast)) (UniProt P32657). The test is described as follows: ScCHD-1 Enzyme Inhibition Assay. Further: in the data most compounds retested in dose-response had high values. Type of test: functional. To be noted: 30 µM.

For some assays here: Measured potencies and affinities stand elsewhere.

Sequence of Chromo domain-containing protein 1 (Saccharomyces cerevisiae (strain ATCC 204508 / S288c) (Baker's yeast)) (P32657 whole entry, the tested form may be a part): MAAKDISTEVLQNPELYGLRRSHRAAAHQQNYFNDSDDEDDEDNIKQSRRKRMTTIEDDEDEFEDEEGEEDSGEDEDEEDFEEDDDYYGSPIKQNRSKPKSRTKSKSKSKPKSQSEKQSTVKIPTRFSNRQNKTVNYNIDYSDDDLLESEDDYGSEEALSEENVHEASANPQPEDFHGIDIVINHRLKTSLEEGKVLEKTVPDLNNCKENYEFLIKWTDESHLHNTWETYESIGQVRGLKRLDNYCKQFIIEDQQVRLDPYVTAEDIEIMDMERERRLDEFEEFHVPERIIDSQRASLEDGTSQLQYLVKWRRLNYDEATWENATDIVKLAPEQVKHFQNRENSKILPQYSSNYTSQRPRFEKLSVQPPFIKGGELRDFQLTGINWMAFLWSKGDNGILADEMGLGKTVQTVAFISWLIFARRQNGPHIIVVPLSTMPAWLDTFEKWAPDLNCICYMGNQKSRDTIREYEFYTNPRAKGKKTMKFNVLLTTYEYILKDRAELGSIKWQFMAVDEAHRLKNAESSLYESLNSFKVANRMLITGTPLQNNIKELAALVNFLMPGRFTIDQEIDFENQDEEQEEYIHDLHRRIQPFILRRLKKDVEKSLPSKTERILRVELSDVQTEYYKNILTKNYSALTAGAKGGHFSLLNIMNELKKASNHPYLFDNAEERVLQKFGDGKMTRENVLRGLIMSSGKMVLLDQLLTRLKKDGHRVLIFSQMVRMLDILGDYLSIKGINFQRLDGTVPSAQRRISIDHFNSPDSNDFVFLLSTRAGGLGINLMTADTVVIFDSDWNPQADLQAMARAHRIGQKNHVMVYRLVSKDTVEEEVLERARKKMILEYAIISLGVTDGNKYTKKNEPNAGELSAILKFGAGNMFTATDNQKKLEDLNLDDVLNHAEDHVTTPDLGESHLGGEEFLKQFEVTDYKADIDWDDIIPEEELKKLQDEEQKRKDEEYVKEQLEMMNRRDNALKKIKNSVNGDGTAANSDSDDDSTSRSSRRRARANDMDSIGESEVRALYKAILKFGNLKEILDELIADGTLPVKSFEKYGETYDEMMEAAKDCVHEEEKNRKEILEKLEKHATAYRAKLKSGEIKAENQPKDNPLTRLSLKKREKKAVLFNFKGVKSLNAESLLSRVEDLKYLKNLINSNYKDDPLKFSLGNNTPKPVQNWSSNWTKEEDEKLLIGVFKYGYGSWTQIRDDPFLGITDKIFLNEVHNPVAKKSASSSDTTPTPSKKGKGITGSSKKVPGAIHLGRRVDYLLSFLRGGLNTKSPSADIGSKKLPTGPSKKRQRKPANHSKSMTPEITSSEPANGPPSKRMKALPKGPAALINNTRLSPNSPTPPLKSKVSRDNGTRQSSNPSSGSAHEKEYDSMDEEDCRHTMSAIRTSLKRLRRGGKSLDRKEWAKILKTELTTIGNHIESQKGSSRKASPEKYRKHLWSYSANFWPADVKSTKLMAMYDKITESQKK
Sequence of Sialic acid-binding Ig-like lectin 9 (Homo sapiens) (Q9Y336 whole entry): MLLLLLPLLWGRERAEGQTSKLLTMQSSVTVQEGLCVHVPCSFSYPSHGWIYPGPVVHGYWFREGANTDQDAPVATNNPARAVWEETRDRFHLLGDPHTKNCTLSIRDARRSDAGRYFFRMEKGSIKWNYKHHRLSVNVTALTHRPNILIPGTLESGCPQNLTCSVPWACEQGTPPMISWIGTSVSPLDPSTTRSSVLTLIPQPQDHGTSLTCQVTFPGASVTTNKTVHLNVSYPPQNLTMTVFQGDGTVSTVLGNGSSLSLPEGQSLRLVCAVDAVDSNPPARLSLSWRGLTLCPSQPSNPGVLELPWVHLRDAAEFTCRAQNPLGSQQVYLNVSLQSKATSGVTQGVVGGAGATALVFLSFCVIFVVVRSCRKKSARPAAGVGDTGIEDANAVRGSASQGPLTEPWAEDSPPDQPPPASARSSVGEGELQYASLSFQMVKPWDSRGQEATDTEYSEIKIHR
Sequence of Protein translocase subunit SecA (Escherichia coli (strain K12)) (P10408 whole entry): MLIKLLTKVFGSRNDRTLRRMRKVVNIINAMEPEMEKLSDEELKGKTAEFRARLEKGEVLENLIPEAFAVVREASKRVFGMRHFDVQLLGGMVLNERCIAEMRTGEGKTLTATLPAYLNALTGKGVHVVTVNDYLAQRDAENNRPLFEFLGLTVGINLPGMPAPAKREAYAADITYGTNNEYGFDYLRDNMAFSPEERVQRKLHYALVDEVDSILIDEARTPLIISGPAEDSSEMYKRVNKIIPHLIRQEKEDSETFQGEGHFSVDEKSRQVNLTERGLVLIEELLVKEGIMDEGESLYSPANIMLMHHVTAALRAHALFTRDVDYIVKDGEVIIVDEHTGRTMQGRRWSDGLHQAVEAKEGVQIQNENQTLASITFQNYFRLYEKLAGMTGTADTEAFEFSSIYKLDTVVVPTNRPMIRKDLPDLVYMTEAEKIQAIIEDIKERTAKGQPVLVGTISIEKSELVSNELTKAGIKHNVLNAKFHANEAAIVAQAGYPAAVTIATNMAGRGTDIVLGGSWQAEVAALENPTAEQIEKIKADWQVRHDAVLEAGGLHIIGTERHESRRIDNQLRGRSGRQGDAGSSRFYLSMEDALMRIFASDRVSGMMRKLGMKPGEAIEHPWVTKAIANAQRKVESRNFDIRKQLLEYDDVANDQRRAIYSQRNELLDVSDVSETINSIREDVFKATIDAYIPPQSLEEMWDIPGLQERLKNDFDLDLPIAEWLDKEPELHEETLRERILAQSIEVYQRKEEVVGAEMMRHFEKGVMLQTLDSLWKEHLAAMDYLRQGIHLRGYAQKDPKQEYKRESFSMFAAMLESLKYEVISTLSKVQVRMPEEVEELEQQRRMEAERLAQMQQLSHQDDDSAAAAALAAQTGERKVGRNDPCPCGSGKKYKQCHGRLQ

Consider `Fc1ccccc1CN1C[C@@H](OCc2ccncc2)[C@H]2OCCC[C@H]21`, for which the Percent Effect in [1] is -4.8%; in [2] it was 10.4%; in test [3], 6.84%; in test [4] it was 10.2%; with Trypanosoma cruzi, 4.62%; in test [5] it was -13.8%. The Percent Effect in [6] was 5.49%; in the test listed under Homo sapiens it was 6.56%; in [7], 7.53%; in [8] it was 16.1%; in test [9], -1.04%.
On to `Cc1ccoc1C(=O)N1CCOCC2(CCN(c3ncccn3)C2)C1` (stereo not given), for which the Percent Effect in [1] is -3.09%; in test [2] it was 5.41%; in test [3], -4.43%; in test [4], 21.7%; with Trypanosoma cruzi it was 5.57%; in test [5], 13.2%. Also, the Percent Effect is 9.01% in test [6]; 10.4% in the test listed under Homo sapiens; 7.53% in test [7]; 21% in [8]; -6.03% in [9].
Take `O=C(NC1COC2(CCN(Cc3ccccn3)CC2)C1)c1ccccn1` (stereo not given): the Percent Effect was -2.18% in [1]; 23.4% in test [2]; -0.85% in test [3]; -5.11% in test [4]; 0.888% with Trypanosoma cruzi; 8.39% in test [5]. The Percent Effect in test [6] was determined as 16.7%; in the test listed under Homo sapiens, 10.3%; in test [7] it was 10.6%; in test [8], 16.7%; in test [9], 31.1%.
With `COc1cccc(S(=O)(=O)N2CCn3cnc(COCC4CC4)c3C2)c1`, the Percent Effect in test [1] was -2.27%; in [2], 2.67%; in [3], 2.22%; in [4], 0.793%; in the test on Trypanosoma cruzi it was 0.386%; in [5], -33.1%. For the same compound, the Percent Effect in test [6] is 3.93%; in the test filed under Homo sapiens it was 7.62%; in test [7] it was 3.12%; in [8], 5%; in test [9], -4.77%.
In the case of `CCC(=O)N1CCC2(CC1)c1nc[nH]c1CCN2S(C)(=O)=O`, the Percent Effect in test [1] is -5.57%; in test [2], 12.5%; in test [3], -6.81%; in test [4] it was 9.02%; in the test with Trypanosoma cruzi, 4.18%; in [5] it was 23%. Further, the Percent Effect in test [6] is 11.8%; in the test listed under Homo sapiens, 13.6%; in [7], 5.26%; in test [8], 10.3%; in test [9], -5.69%.
Regarding `O=C(CS(=O)(=O)c1ccccc1Cl)NC1CCCCNC1=O` (stereo not given), the Percent Effect in [1] is -6.72%; in test [2] it was 13%; in [3], -4.35%; in test [4] it was 4.43%; in the test on Trypanosoma cruzi, 2.43%; in [5], -1.78%. In addition, the Percent Effect in [6] is 6.93%; in the test listed under Homo sapiens, -3.42%; in [7] it was 2.91%; in test [8], 14.6%; in test [9], -2.31%.
Turning to `O=C(C[C@@H]1COC[C@H]2CN(Cc3ccncc3)C[C@@H]12)N1CCOCC1`, the Percent Effect is -1.31% in test [1]; 12% in test [2]; -1.49% in test [3]; 2.73% in [4]; -6.88% in the test on Trypanosoma cruzi; -17.4% in test [5]. For the same compound, the Percent Effect in test [6] was 10.5%; in the test listed under Homo sapiens, -2.62%; in test [7] it was 0%; in [8] it was 2.56%; in test [9], -5.74%.
`CN1CCCC1c1cccc(Cc2ccccc2F)n1` (stereo not given): the Percent Effect in test [1] was -3.07%; in test [2], -20.3%; in test [3] it was 13.4%; in [4], 1.77%; in the test with Trypanosoma cruzi, -0.79%; in test [5], -3.02%. The Percent Effect in [6] was -1.87%; in the test filed under Homo sapiens it was 49.3%; in test [7] it was 14%; in test [8], 11.7%; in test [9], 0.4%.
In the case of `CC(=O)Nc1nc(CN2CCCC2Cn2cc(C)cn2)cs1` (stereo not given), the Percent Effect in test [1] was 0.188%; in test [2], 13%; in test [3], 1.99%; in test [4] it was -21.8%; in the test with Trypanosoma cruzi it was 1.08%; in [5] it was -6.53%. Besides, the Percent Effect in test [6] is 21.9%; in the test filed under Homo sapiens, 4.62%; in test [7] it was 9.52%; in test [8], 25.9%; in test [9], -28.6%.
As to `CC(C)N1CCOCC2(CN(Cc3nccs3)CCO2)C1` (stereo not given), the Percent Effect in test [1] was -5.04%; in test [2] it was 20.8%; in test [3] it was -4.7%; in [4], -3.15%; with Trypanosoma cruzi it was 2.66%; in test [5], 0.645%. Also, the Percent Effect in [6] is 16.7%; in the test listed under Homo sapiens, 3.46%; in [7], 9.52%; in test [8], 14.1%; in [9], -7.32%.
